aSyn yeast inh: inhibitors of alpha-synuclein toxicity in yeast; Yeast expressing alpha-synuclein, growth rescue, BacTiter-Glo, 24 h; Potency, µM (top dose mostly 46.1 µM), without a hit: top-dose growth rescue (activation), most hits filed as activators; 0.14% of 370,000 active; AID 652106; also: % of control where 0% means no effect; nearly all actives have a fitted effect of over 65% in size
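Screening used galactose-induced yeast with toxic alpha-synuclein levels, exposed to compound for 24 hr at 30 deg C. Cell growth, read with BacTiter-Glo luminescence, gave the measured signal.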
Abeta yeast res: restores growth of yeast expressing A-beta42 peptide; 0.063% of 410,000 active; yeast expressing A-beta42, growth rescue, OD600, 48 h; response scale: 0% DMSO, 100% iron-clioquinol control; Potency, µM (doses to about 46.1 µM), most hits filed as activators; also: nearly all actives have a fitted effect of over 55% in size
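Growth rescue measured by 600 nm absorbance after 48 h yeast culture at 30 C with compound. Values normalized between DMSO and an equimolar ferric chloride plus clioquinol control.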
uPA generation: blocks generation of uPA at the cell surface. cell surface uPA generation assay, qHTS. Potency, µM (series often up to 38.3 µM), without a hit: at the highest dose activity change, negative = inhibition, actives largely listed as inhibitors. 0.31% of 330,000 active; active = well fitted inhibition curve with a large enough effect; inconclusive = small, poorly fitted or top-dose-only effect; inactive = no such curve, though single readings can be large or run the other way; tested in mouse RAW 264.7 cells; also: % is scaled to controls: 0 for no effect and ±100 for the full control effect; nearly all actives have a fitted effect of over 55% in size
FUS yeast rescue: FUS proteinopathy suppression in yeast; AID 1347120; Potency, µM (top dose mostly 76.6 µM), actives largely listed as activators; S. cerevisiae FUS-expressing, growth rescue, OD600, 24 h; 0.24% of 390,000 active;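 also: plate controls were DMSO vehicle for no effect and reference control for full effect; nearly all actives have a fitted effect of over 55% in size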
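Yeast FUS proteinopathy model; galactose-induced FUS (2%), starting OD 0.005. Cpds in dilution series, 24hr, 30C, 99% humidity. Abs 600 nm growth. Pos ctrl CP55940 (top 92uM final); neg ctrl DMSO.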
Chronic BCR inh: blocks chronic active B-cell receptor signaling. AID 493014. ABC-DLBCL IkBa-CBG/CBR reporter, luminescence ratio, 4 h. Potency, µM (series often up to 46.1 µM), without a hit: top-dose activity change, negative = inhibition, usual class: inhibitors. 0.05% of 340,000 active; active = well fitted inhibition curve with a large enough effect in the signal ratio, with a control signal flat, not every such curve was filed as active; inconclusive = small, poorly fitted or top-dose-only effect, or effect the other way, or a change in a side signal; the % refers to the signal ratio;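 also: plate controls were basal doxycycline-induced cells for no effect and cells given 10 µM MG132 for full effect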
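Compounds up to 46 uM were incubated four hours with TMD8 cells whose green CBG68 luciferase is fused to IkappaBalpha; red CBR luminescence normalised the signal, and concentration-effect curves were fitted to fusion, red and ratio data.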
TDP43 rescue: inhibitors of TDP-43 toxicity in yeast; TDP-43 expressing yeast growth rescue, BacTiter-Glo, 24 h; Potency, µM (series often up to 46.1 µM), for the others: top-dose growth rescue (activation), usual class: activators; 1.8% of 410,000 active; also: % of control where 0% means no effect; nearly all actives have a fitted effect of over 50% in size
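In this qHTS, compounds that restore growth of yeast expressing TDP-43 appear as activators. Cells (OD600=0.02, galactose medium, raffinose-pregrown) are incubated with compound 24 hr at 30 deg C and growth is quantified by BacTiter-Glo.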
An asterisk follows results filed as active. A selection: hits, their analogues and other compounds. The true share with any hit is near 2.3%. Unless noted, calls follow the shape of the dose curve; as a rule, active = well fitted curve in the direction sought with a large enough effect; inconclusive = small, poorly fitted or top-dose-only effect, or another doubt; inactive = no such curve, though single readings can be large; an effect the other way counts as inactive or inconclusive. Potency is read from the fitted curve at half-maximal effect.

`Cc1ccc(Cn2c(CNC(=O)c3ccccc3Br)nc3cccnc32)cc1` gave Abeta yeast res inactive, FUS yeast rescue inactive and TDP43 rescue 11µM*.
For CCOC(=O)CN1C(=O)S/C(=C/c2ccc(C)o2)C1=O the results were aSyn yeast inh 4%, Abeta yeast res inactive, uPA generation -3%, FUS yeast rescue inactive, Chronic BCR inh inconclusive and TDP43 rescue 13µM*.
`S=C(Nc1ccc2c(c1)OCO2)N1CCN(Cc2ccco2)CC1` gave aSyn yeast inh -12%, Abeta yeast res inactive, uPA generation 4.5µM*, FUS yeast rescue inactive, Chronic BCR inh inconclusive and TDP43 rescue -11%.
`Nc1cc(N2CCCCC2)c([N+](=O)[O-])cc1Cl` gave aSyn yeast inh 13%, Abeta yeast res inactive, uPA generation -8%, Chronic BCR inh inconclusive and TDP43 rescue inconclusive.
`O=C(c1ccccc1)[C@@H]1[C@@H](C(=O)c2ccc(F)cc2)[C@@]2(C(=O)Nc3ccccc32)[C@H]2c3ccccc3C=CN12` gave aSyn yeast inh 1%, Abeta yeast res inactive, uPA generation 1%, FUS yeast rescue inconclusive, Chronic BCR inh inconclusive and TDP43 rescue -4%.
`Cc1ccc(-n2c(SCC(=O)Nc3cc(C)on3)nc3ccccc3c2=O)cc1` gave aSyn yeast inh 0%, Abeta yeast res inactive, FUS yeast rescue inactive, Chronic BCR inh -9% and TDP43 rescue -21%.
Screening COc1cccc(CNC(=O)COC(=O)c2cc([N+](=O)[O-])ccc2N2CCCC2)c1 returned aSyn yeast inh 4%, Abeta yeast res inactive, uPA generation -1%, Chronic BCR inh -1% and TDP43 rescue 35µM*.
`COc1cc2c(cc1[N+](=O)[O-])-c1ccc([N+](=O)[O-])cc1C2=NO` gave aSyn yeast inh 3%, Abeta yeast res inactive, FUS yeast rescue inactive and TDP43 rescue 10µM*.
O=C(Nc1nnc(-c2ccc(F)cc2)o1)c1cccc([N+](=O)[O-])c1 was read as aSyn yeast inh inconclusive, Abeta yeast res inconclusive, uPA generation -3%, FUS yeast rescue inactive, Chronic BCR inh inconclusive and TDP43 rescue 11µM*.
`O=C(N/N=C/c1cc(Br)cc(Cl)c1O)c1ccc2c(c1)OCO2` gave aSyn yeast inh 5.6µM*, Abeta yeast res inactive, uPA generation 3%, FUS yeast rescue inactive and TDP43 rescue 6.3µM*.
Screening CCCOc1ccc(F)cc1-c1cc(C(=O)NCc2ccccc2)[nH]n1 returned aSyn yeast inh 0%, Abeta yeast res inactive, FUS yeast rescue inactive and TDP43 rescue inconclusive.
`CCOC(=O)CC(=O)CSc1nc2c(cc1C#N)CCCCCC2` gave aSyn yeast inh -3%, Abeta yeast res inactive, uPA generation 1%, FUS yeast rescue 11µM*, Chronic BCR inh -2% and TDP43 rescue 18%.
For CCCn1c(CC)nc([N+](=O)[O-])c1Sc1ccc(F)cc1 the results were aSyn yeast inh 1%, Abeta yeast res inactive, uPA generation -14%, FUS yeast rescue inactive, Chronic BCR inh -6% and TDP43 rescue 0%.
O=C(CCSCc1cnn(-c2ccccc2)c1-n1cccc1)NCc1ccc(Cl)cc1 was read as Abeta yeast res inconclusive, FUS yeast rescue inactive and TDP43 rescue 20µM*.
Cc1cccc(OCCn2c(=O)sc3ccccc32)c1 was read as aSyn yeast inh 4%, Abeta yeast res inactive, uPA generation -4%, FUS yeast rescue inactive, Chronic BCR inh inconclusive and TDP43 rescue inconclusive.
Nc1c(S(=O)(=O)c2ccccc2)c2nc3ccccc3nc2n1/N=C/c1ccco1 was read as aSyn yeast inh 9%, Abeta yeast res inactive, FUS yeast rescue inactive, Chronic BCR inh 10% and TDP43 rescue 5%.
For O=NNc1nc2ccccc2n1Cc1ccccc1 the results were aSyn yeast inh 4%, Abeta yeast res inactive, uPA generation inconclusive, FUS yeast rescue inactive, Chronic BCR inh inconclusive and TDP43 rescue -14%.
For O=C(c1ccco1)N1CCN(c2ncnc3scc(-c4ccc(F)cc4)c23)CC1 the results were aSyn yeast inh 12%, Abeta yeast res inactive, uPA generation 4%, FUS yeast rescue inactive, Chronic BCR inh -22% and TDP43 rescue 18µM*.
COc1ccc(-c2nc3c4ccccc4ccn3c2Cc2cccc(Cl)c2)cc1OC was read as aSyn yeast inh 17%, Abeta yeast res inactive, FUS yeast rescue inactive and TDP43 rescue 14µM*.
Screening O=c1[nH]nc2c3ccccc3cnn12 returned aSyn yeast inh 4%, Abeta yeast res inactive, uPA generation 1%, FUS yeast rescue inactive, Chronic BCR inh -1% and TDP43 rescue 14%.
`COC/C=C/C1=CC2=CC(=O)C(C)(OC(=O)C3CCCC3)C(=O)C2=CO1` (stereo unspecified) gave aSyn yeast inh -63%, Abeta yeast res inactive, uPA generation 11%, FUS yeast rescue inactive, Chronic BCR inh 9% and TDP43 rescue -93%.
Screening CN(C)c1ccc(/C=N/NC(=O)c2nnn(-c3nonc3N)c2COc2ccc(F)cc2)cc1 returned aSyn yeast inh -6%, Abeta yeast res inactive, uPA generation 0%, FUS yeast rescue inactive, Chronic BCR inh 1% and TDP43 rescue -17%.
Screening CCN(CC)C(=O)c1cn(CC)c(=O)c2cc(OC)c(OC)cc12 returned aSyn yeast inh 1%, Abeta yeast res inactive, uPA generation -3%, FUS yeast rescue inactive, Chronic BCR inh inconclusive and TDP43 rescue -7%.
`COc1ccc2[nH]c3c(c2c1)CCNC3C1CC=C(C)CC1` (stereo unspecified) gave aSyn yeast inh 4%, Abeta yeast res inactive, uPA generation 2.8µM*, FUS yeast rescue inactive, Chronic BCR inh inconclusive and TDP43 rescue 14%.
For Cc1nc2c(-c3ccccc3)c[nH]n2c(=O)c1Cc1ccccc1 the results were aSyn yeast inh -5%, Abeta yeast res inactive, uPA generation -14%, FUS yeast rescue inactive, Chronic BCR inh inconclusive and TDP43 rescue -25%.
For Nc1ccccc1C#Cc1ccccc1 the results were aSyn yeast inh -3%, Abeta yeast res inactive, uPA generation inconclusive, FUS yeast rescue inactive, Chronic BCR inh 8% and TDP43 rescue 20%.
Screening O=C(NNC(=O)c1ccc(S(=O)(=O)N2CCCC2)cc1)c1ccc(Br)cc1 returned aSyn yeast inh 4%, Abeta yeast res inactive, uPA generation -7%, FUS yeast rescue inactive, Chronic BCR inh 1% and TDP43 rescue 18%.
Screening CN1CCCN(C(=O)Cc2c(Cl)cccc2Cl)c2nc3ccccc3nc21 returned aSyn yeast inh 8%, Abeta yeast res inactive, uPA generation 2%, FUS yeast rescue inactive, Chronic BCR inh 6% and TDP43 rescue 22µM*.

Screening results as filed in PubChem BioAssay.
